In PubChem BioAssay (NCATS):
Inconclusive results are not listed. Activity calls are given as the source filed them. Calls follow the shape of the dose curve; as a rule, active = well fitted inhibition curve with a large enough effect; inconclusive = small, poorly fitted or top-dose-only effect; inactive = flat fitted curve, though single readings scatter.

Molecular target: Tyrosyl-DNA phosphodiesterase 1 (Homo sapiens) (UniProt Q9NUW8)
Experiment: Confirmation Assay for Inhibitors of Tyrosyl-DNA Phosphodiesterase (TDP1) (AID 489007); also: nearly all actives have a fitted effect of over 40% in size
Settings: recombinant human TDP1 enzymatic activity, dose-response
Procedure, shortened: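 AlphaScreen read-out: streptavidin donor and anti-FITC acceptor beads (10 ug/ml) bind intact substrate, so Tdp1 removal of tyrosine-FITC lowers signal. Enzyme 1 nM, substrate 15 nM, 5 min reaction at room temperature after 15 min compound preincubation.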
Potency is read from the fitted curve at half-maximal effect.

Chain of Tyrosyl-DNA phosphodiesterase 1 (Homo sapiens) (Q9NUW8 whole entry, looked up): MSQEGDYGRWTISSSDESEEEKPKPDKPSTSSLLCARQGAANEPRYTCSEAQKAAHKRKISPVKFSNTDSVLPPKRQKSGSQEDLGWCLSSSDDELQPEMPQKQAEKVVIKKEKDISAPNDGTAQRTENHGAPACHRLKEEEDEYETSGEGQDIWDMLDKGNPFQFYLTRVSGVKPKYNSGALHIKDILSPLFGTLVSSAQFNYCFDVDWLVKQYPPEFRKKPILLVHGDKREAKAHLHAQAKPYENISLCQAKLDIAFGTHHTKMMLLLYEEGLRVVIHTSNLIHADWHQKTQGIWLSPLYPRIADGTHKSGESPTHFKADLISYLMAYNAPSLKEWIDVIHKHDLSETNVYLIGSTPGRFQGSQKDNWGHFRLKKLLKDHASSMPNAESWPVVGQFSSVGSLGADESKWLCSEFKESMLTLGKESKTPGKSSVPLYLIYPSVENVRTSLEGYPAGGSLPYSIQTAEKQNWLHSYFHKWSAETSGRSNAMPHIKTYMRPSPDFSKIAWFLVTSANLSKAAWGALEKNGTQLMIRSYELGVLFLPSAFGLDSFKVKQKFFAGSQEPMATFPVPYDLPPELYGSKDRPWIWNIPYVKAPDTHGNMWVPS

Potency, active:
Nc1ccc(Nc2ccccc2)c(S(=O)(=O)O)c1 7.94 µM
N#CC(C#N)=Cc1cccn1-c1ccc(C(=O)O)cc1 3.98 µM
O=C(O)c1cc(-c2ccc(/C=N/N3C(=O)C4C5C=CC(C6CC56)C4C3=O)o2)ccc1Cl (stereo not given) 31.6 µM
Cc1ccc(C)n1-c1ccc(C(=O)O)cc1 0.794 µM
Nc1nonc1-c1nc2ccccc2n1CC(=O)N/N=C/c1ccc(-c2cccc(C(=O)O)c2)o1 14.1 µM
Clc1ccc(N2N=C(c3cccs3)CC2c2ccco2)cc1 (stereo not given) 11.2 µM
CCCCC[C@H](O)/C=C/[C@@H]1[C@@H](C/C=C\CCCC(=O)OC)[C@@H](O)C[C@H]1O 25.1 µM
N#C/C(=C\c1ccc(OCc2ccc(F)cc2)cc1)C(=O)Nc1cccc(C(=O)O)c1 14.1 µM
CC(=C/C(=O)O)/C=C/c1ccc(Cl)o1 39.8 µM
Cc1nnc(NC(=O)CCSCCC(=O)Nc2nnc(C)s2)s1 15.8 µM
CSc1ccccc1NC(=O)c1noc2c1CCC2 126 µM
O=C(CSc1nc2ccccc2[nH]1)NC1CCCC1 14.1 µM
O=C(O)C1C2C=CC(CC2)C1C(=O)O (stereo not given) 7.94 µM
Cc1nc(SCC(=O)O)c(C#N)c2c1CCCC2 8.91 µM
O=C(O)c1cc(-c2ccc(/C=C3\NC(=O)N(c4ccccc4)C3=O)o2)ccc1Cl 7.08 µM
O=C(O)c1cccc(-n2cccc2/C=C2/NC(=O)N(Cc3ccccc3F)C2=O)c1 8.91 µM
CCN(CC)Cc1c(O)c(Cl)cc2c(C)cc(=O)oc12 14.1 µM
COc1ccc(-n2cccc2/C=C2\C(=N)N3N=C(c4ccco4)SC3=NC2=O)cc1 14.1 µM
COc1ccc(N2Cc3cccc(C(=O)N4CCN(C(=O)c5ccco5)CC4)c3C2=O)cc1 7.08 µM
O=C(O)/C=C/c1ccc([N+](=O)[O-])o1 50.1 µM
O=C(CCc1n[nH]c(=O)[nH]c1=O)N/N=C/c1ccco1 31.6 µM
O=C(O)c1ccc(-c2ccc(/C=C3\NC(=O)N(Cc4ccc(Cl)cc4)C3=O)o2)cc1 14.1 µM
CCc1oc(C(=O)O)cc1COC 31.6 µM
O=C(O)c1ccc(-c2ccc(/C=C3\NC(=O)N(Cc4ccc(Cl)cc4)C3=O)o2)cc1Cl 3.55 µM
COc1ccc(S(=O)(=O)N2Cc3ccccc3CC2C(=O)O)cc1 (stereo not given) 12.6 µM
Cc1nc2ccc(C(=O)O)cc2c2c1CC(C)S2 (stereo not given) 31.6 µM
C=C(C)C(=O)Nc1cccc(C2=NOC3(C2)C[C@H](C(N)=O)N(C(=O)COc2ccc(Cl)cc2)C3)c1 (stereo not given in full) 12.6 µM
Cc1cc(C=O)c(C)n1-c1ccc(Cl)c(C(=O)O)c1 1.12 µM
O=C1NN(c2ccccc2)C(=O)/C1=C/c1ccc(-c2ccc(Cl)c(C(=O)O)c2)o1 7.08 µM
C=CCCN(Cc1ccccc1)S(=O)(=O)c1ccccc1Br 56.2 µM
CC1=NN(c2ccc(Cl)c(C(=O)O)c2)C(=O)/C1=C\c1ccc(-c2ccc(C(=O)O)cc2)o1 14.1 µM
CCN(CC)C(=O)COc1ccc2oc(-c3ccco3)cc(=O)c2c1 112 µM
O=C(CSc1nnc(SCc2ccccc2)s1)N/N=C/c1c[nH]c2ccccc12 4.47 µM
O=C(COc1ccc2oc(-c3ccco3)cc(=O)c2c1)N1CCCCC1 79.4 µM
C=C1c2cccc(OC)c2O[C@H](C(=O)OCC)[C@@H]1CCCCCC 0.0251 µM
O=S(=O)(O)c1ccc2c(c1)-c1nc-2nc2[nH]c(nc3nc(nc4[nH]c(n1)c1ccc(S(=O)(=O)O)cc41)-c1ccc(S(=O)(=O)O)cc1-3)c1ccc(S(=O)(=O)O)cc21 0.0282 µM
O=C(O)C1C2C=CC3(O2)C1C(=O)N1c2ccccc2C2OCCC2C13 (stereo not given) 35.5 µM
Cc1nn(Cc2ccc(F)cc2)c(C)c1NC(=O)c1cc2ncc(Br)cn2n1 44.7 µM
CCOC(=O)N1CCC(N2Cc3cccc(C(=O)NCc4ccc5c(c4)OCO5)c3C2=O)CC1 15.8 µM
CN(C)c1nc(-c2ccccc2)c2cnn(Cc3ccccc3)c2n1 63.1 µM
